From PubChem
Compounds with a hit are over-represented: about 2.5% of the library has one in this group of screens.
CRFR2-BP ag: agonists of human CRF-binding protein/CRF-R2 receptor complex; HEK293 CRF-R2/CRF-BP, calcium dye fluorescence (FLIPR); percent of saturating CRF peptide response; activation, % at 13.2 µM; 350,000 compounds, 0.46% hits;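 active = activation of at least 50%, plus an integration ratio under a set limit after plate pattern correction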
Cardio protect: myocardial damage modulation in H9c2 cells; H9c2 cardiomyocytes, H2O2 injury protection, ATPLite, 2 h; protection from H2O2 cell death, % at 20 µM; 360,000 compounds, 0.63% hits;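 active = compounds giving at least 50% protection of heart cells from peroxide-induced death in the single-dose screen, raw or plate-pattern-corrected value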
SKN-1 inh: inhibitors of C. elegans SKN-1; C. elegans VP596 Pgst-4::GFP/RFP ratio, acrylamide-induced, 24 h; inhibition, % at 21.8 µM; 360,000 compounds, 0.49% hits;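 active = interference check ratio from 0.5 to 1.5 plus GFP to RFP signal ratio inhibition reaching or exceeding a fixed threshold, cut at about 30% in these data, passing the limit was not always enough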
CRFR2-BP antag: antagonists of CRF-binding protein/CRF-R2 receptor complex; 350,000 compounds, 0.59% hits; inhibition, % at 11.8 µM; AID 588475; HEK293 CRF-R2/CRF-BP, CRF-induced calcium fluorescence;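 active = inhibition of the ligand-induced calcium signal above about 50% at the single tested concentration, limit read from the data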
H9c2 TAG inh: triacylglycerol accumulation inhibition; inhibition, % at 12.5 µM; AID 651582; H9c2 cells, Nile Red lipid (TAG) fluorescence; cells loaded with 200 µM oleic acid; 230,000 compounds, 0.66% hits;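 active = pattern-corrected inhibition of lipid staining of at least 50% with the nuclear-stain viability signal not falling by more than 50%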
iPSC survival up: increases survival of single human iPS cells. hiPSC single-cell survival, ATPlite luminescence; 100% = ROCK inhibitor wells, 0% = DMSO. survival enhancement, % at 20 µM. 360,000 compounds, 0.044% hits; in the data active = survival enhancement above about 18%;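 note: cells exposed to compounds for 16 hours before the ATP read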
A number is an active result; i = inactive; nt = not tested or not shown.

SMILES	CRFR2-BP ag	Cardio protect	SKN-1 inh	CRFR2-BP antag	H9c2 TAG inh	iPSC survival up
CC(C)(C)c1ccc(NC(=O)c2cc(C3CCCN(C(=O)CCc4ccccc4)C3)on2)cc1 (stereo unspecified)	nt	i	i	nt	i	i
COc1ccc(CCNC(=O)Nc2nc(CN)cs2)cc1OC	nt	i	i	nt	i	i
CCN(C(=O)CSc1cc(C)c2ccc(OC)cc2n1)C1CCS(=O)(=O)C1 (stereo unspecified)	i	i	i	98	i	i
CCc1nnc(NS(=O)(=O)c2ccc(NC(=S)NC(=O)/C=C/c3ccccc3)cc2)s1	i	i	i	55.7	nt	i
O=C(NCCc1ccc2c(c1)OCO2)Oc1ccccc1	nt	nt	i	nt	nt	i
CN(C)CCCN(C(=O)c1cc(-c2cccs2)nc2ccccc12)c1nc2ccc(F)cc2s1	i	i	i	i	59.7	i
CCOCC(=O)Nc1cccc(Br)c1	i	i	37.1	i	i	i
CCC(=O)c1ccc(OCC(O)CN2CCN(S(=O)(=O)N3CCCCC3)CC2)cc1 (stereo unspecified)	i	i	35	i	nt	i
CC(=O)Nc1ccc(/C(C)=N/Nc2nc(Nc3cccc4ccccc34)nc(N3CCOCC3)n2)cc1	i	63.1	i	i	nt	i
CN1C(=O)C2(N=c3ccccc3=N2)c2ccccc21	i	i	i	68	i	i
Cc1cc(=O)oc2cc(OCC(=O)N3CCN(C(=O)C4COc5ccccc5O4)CC3)c(Cl)cc12 (stereo unspecified)	i	57.7	i	i	nt	i
C/C(=N/O)c1ccccn1	i	i	i	i	nt	i
O=C(CSc1nc(-c2ccccc2)c(-c2ccccc2)[nH]1)N1CCN(S(=O)(=O)c2ccccc2)CC1	i	i	i	i	i	i
Clc1ccsc1-c1csc(-c2cccnc2)n1	i	i	42	i	nt	i
CCCS(=O)(=O)NC(=O)C1(C)CCN(C(=O)Cc2cccc3ccccc23)C1 (stereo unspecified)	nt	i	i	nt	i	i
COc1ccc(N(CC(=O)NN=C2CCCC2)S(=O)(=O)c2ccccc2)cc1Cl	80	i	i	i	nt	i
O=C(Nc1ccc(Oc2ccccc2)cc1)c1csc([C@H]2C[C@H](O)[C@@H](CO)O2)n1	nt	i	i	nt	i	i
COc1ccc2c(c1OC)C(=O)N1c3cccc(Cl)c3C(=O)OC21 (stereo unspecified)	i	i	i	i	nt	i
O=C(O)c1ccc(Cl)c(NC(=S)NC(=O)c2cccc(COc3ccccc3)c2)c1	i	i	i	52.0	i	i
Cc1cc(C)cc(OCC(=O)Nc2nc(-c3ccccn3)cs2)c1	i	i	i	i	i	i
COc1ccc(NC(=O)c2sc(=O)n(Cc3ccccc3C#N)c2C)cc1OC	nt	i	i	nt	i	i
Cc1cc(C(=O)CN2C(=O)NC(C)(CC(C)C)C2=O)c(C)n1-c1ccc2c(c1)OCO2 (stereo unspecified)	i	i	i	80	nt	i
Cc1ccc(NC(=O)c2nc[nH]c2C(=O)NCCCCCNC(=O)OC(C)(C)C)cc1	i	55.2	i	i	nt	i
CC(C)(C)NC(=O)C(c1ccc(F)cc1)N(C(=O)CCC(=O)Nc1ccccn1)C1CCCC1 (stereo unspecified)	i	i	i	i	nt	i
COc1ccc(Nc2nc(N)nc(CCl)n2)cc1	i	i	i	i	i	i
SMILES	CRFR2-BP ag	Cardio protect	SKN-1 inh	CRFR2-BP antag	H9c2 TAG inh	iPSC survival up
O=C(CSc1nc2ccccc2c(=O)[nH]1)N1CCCCCC1	i	51	i	i	i	i
Cc1ccc(NS(=O)(=O)c2ccc(C(=O)N3CC(C)OC(C)C3)cc2)cc1 (stereo unspecified)	82.6	i	i	i	i	i
Cc1ccc([C@H]2C(C(=O)O)=CC[C@@H](c3cccc(C)c3)N2S(=O)(=O)c2ccc(C)cc2)cc1	i	i	i	i	i	i
O=C(Nc1ccccc1)Nc1csc2ccccc12	i	i	35.4	i	i	i
Clc1ccccc1-c1nc(-c2ccncc2)no1	i	i	45.9	i	i	i
CCCn1nc(C(=O)Nc2nc3ccccc3[nH]2)c2ccccc2c1=O	i	i	i	i	nt	i
OCC1OC(n2ccc3c(NO)ncnc32)C(O)C1O (stereo unspecified)	i	i	i	i	i	i
CC1CCC(NC(=O)CCN2C(=O)C3CC=CCC3C2=O)CC1 (stereo unspecified)	i	i	i	106	i	i
Cc1cc(N2CCN(S(=O)(=O)c3ccc(Cl)c(Cl)c3)CC2)c2ccccc2n1	i	i	i	i	i	i
Cc1ccc(-n2nc3c(N4CCC(C(=O)NCc5cccc(F)c5)CC4)nnc(C)c3c2C)cc1	i	i	i	i	nt	i
COc1ccc(/C(C)=N/NC(=O)CNC(=O)/C=C\c2ccccc2OC)c(OC)c1	i	i	36.7	i	nt	i
CCC(c1nnnn1C1CCCC1)N1CCN(Cc2ccccc2)CC1 (stereo unspecified)	i	i	i	103	i	i
O=C(CC(=O)N/N=C/c1ccccc1O)NCc1cccnc1	i	63	i	i	nt	i
COc1cc(-c2cc(NC(C)=O)c3ncc(-c4ccc(F)cc4)n3c2)cc(OC)c1OC	nt	54	i	nt	i	i
O=C(Nc1ccc2snnc2c1)N1CCSCC1	i	i	39	i	i	i
COC(=O)CN1C(=S)N(c2ccc(OC)cc2)C(=O)/C1=C/c1ccc(OC)cc1	i	i	i	i	i	i
CC(C)(C)C1CCC(=NNC(=O)C(=O)NC2CCCCC2)CC1 (stereo unspecified)	i	i	i	i	nt	i
CN(C)c1ccc(-c2ccnc3c2CC(C)(C(=O)NCc2ccc(F)c(F)c2)O3)cc1 (stereo unspecified)	nt	i	i	nt	i	i
CC1Cc2ccccc2N1C(=O)C1CCN(S(=O)(=O)Cc2ccccc2)CC1 (stereo unspecified)	i	i	32	i	i	i
CCOc1ccc(-c2nnc(-c3ccccc3)o2)cc1	i	i	38	i	i	i
Cc1ccc(NC(=S)c2nc3ccccc3s2)cc1	i	i	35.3	i	i	i
COc1ccc(C)cc1NCc1cccc(OC)c1OC	i	i	i	78	nt	i
CC1CCC2(CC1)NC(=O)N(CC(=O)c1cn(CCC#N)c3ccccc13)C2=O (stereo unspecified)	i	i	i	i	i	i
CCOc1ccc(S(=O)(=O)N2CCN(C(=O)c3cccnc3)CC2)cc1	i	i	i	i	nt	i
CCCCNC(=O)c1cn(CC)c2ccc(S(=O)(=O)N3CCCCCC3)cc2c1=O	i	i	i	60	nt	i
SMILES	CRFR2-BP ag	Cardio protect	SKN-1 inh	CRFR2-BP antag	H9c2 TAG inh	iPSC survival up
O=C(CCn1c2c(c3ccccc31)CCCC2)NNC(=O)c1ccccc1[N+](=O)[O-]	i	i	i	i	i	i
COc1ccc(NCc2cc3cc(OC)ccc3[nH]c2=O)cc1	i	99	i	i	nt	i
Cc1ccccc1-c1nnc(-c2ccccc2C)o1	i	i	46	i	i	i
CCn1nc(C(=O)OCC(=O)c2c[nH]c3ccccc23)c2ccccc2c1=O	i	58	i	i	i	i
Cc1nc2ccccn2c1C(=O)CSc1ccccc1	i	i	i	i	i	i
CS(=O)(=O)N1CCN(C(=O)c2cc(-c3cccnc3)nc3ccc(Br)cc23)CC1	i	i	i	i	i	i
